Screening data as filed in PubChem.
LYPLA2 inh: blocks human lysophospholipase 2, a PME1 counter-screen; O95372; recombinant LYPLA2, FP-Rh probe fluorescence polarization; inhibition, % at 5.9 µM; actives 0.38% (n = 320,000); AID 2177;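 active means inhibition above the screen-wide mean plus 3 SD, limit set per campaign, cut at about 26% in these data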;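 further: 0% = LYPLA2 with DMSO and 100% = wells lacking LYPLA2 enzyme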
PAFAH1B2 inh: blocks human PAF acetylhydrolase 1b catalytic subunit 2 | actives 1.2% (n = 340,000) | inhibition, % at 3.39 µM | recombinant PAFAH1B2, FP-rhodamine activity probe, fluorescence polarization | P68402;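 active means inhibition above the mean of all tested compounds plus 3 SD, cut at about 24% in these data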;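 further: 0% = enzyme with DMSO and 100% = wells lacking PAFAH1B2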
Target sequence (P68402 whole entry, looked up): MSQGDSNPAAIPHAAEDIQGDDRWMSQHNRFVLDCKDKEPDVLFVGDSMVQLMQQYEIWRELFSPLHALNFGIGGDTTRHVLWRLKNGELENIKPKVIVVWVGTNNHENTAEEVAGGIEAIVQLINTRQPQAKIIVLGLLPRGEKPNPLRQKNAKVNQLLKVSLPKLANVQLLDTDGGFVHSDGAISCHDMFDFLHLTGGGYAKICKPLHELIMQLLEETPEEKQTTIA
LYPLA1 inh: counter-screen for PME1 inhibitors: inhibitors of human LYPLA1 | O75608 | recombinant LYPLA1, FP-Rh probe fluorescence polarization | inhibition, % at 5.9 µM | actives 0.16% (n = 320,000);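 active means inhibition above the mean of all tested compounds plus 3 SD, set per campaign, cut at about 14% in these data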;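 further: inhibitors block serine hydrolase probe labeling of LYPLA1 so polarization falls; 0% = enzyme with DMSO and 100% = wells lacking LYPLA1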
Target sequence (O75608 whole entry, looked up): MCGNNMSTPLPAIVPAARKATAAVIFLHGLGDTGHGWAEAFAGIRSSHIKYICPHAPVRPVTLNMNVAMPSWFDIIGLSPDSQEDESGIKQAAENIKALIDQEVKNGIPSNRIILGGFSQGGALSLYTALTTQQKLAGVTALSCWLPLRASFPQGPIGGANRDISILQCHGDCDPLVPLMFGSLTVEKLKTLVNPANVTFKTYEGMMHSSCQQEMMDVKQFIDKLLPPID
pPAFAH FP inh: inhibitors of human plasma PAF acetylhydrolase (pPAFAH); Q13093; recombinant pPAFAH, FP-rhodamine probe fluorescence polarization; inhibition, % at 3.39 µM; actives 1.5% (n = 330,000);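 active means inhibition above the mean inhibition across the screen plus 3 SD, cut at about 25% in these data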;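 further: inhibitors block binding of the rhodamine activity-based probe so polarization drops; 0% = enzyme with DMSO and 100% = wells lacking pPAFAH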
PAFAH2 inh: inhibitors of human PAFAH2; AID 492956; recombinant PAFAH2, FP-rhodamine activity probe, fluorescence polarization; Q99487; actives 0.99% (n = 340,000); inhibition, % at 3.39 µM;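 active means inhibition above the mean over all tested compounds plus 3 SD, cut at about 30% in these data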;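 further: inhibitors block probe labeling of enzyme so polarization drops; 0% = enzyme with DMSO and 100% = wells lacking PAFAH2 protein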
PAFAH1B3 inh: PAFAH1B3 (human) inhibition | recombinant PAFAH1B3, FP-rhodamine probe, fluorescence polarization | Q15102 | actives 0.28% (n = 340,000) | inhibition, % at 3.39 µM;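 active means inhibition above the screen-wide average of all tested compounds plus 3 SD, cut at about 25% in these data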;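 further: 0% = enzyme with DMSO only and 100% = wells lacking PAFAH1B3 protein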
PAFAH2 FP conf: confirmation of human PAFAH2 inhibitors; shares compounds with PAFAH2 inh; recombinant PAFAH2, FP-rhodamine activity probe, fluorescence polarization; inhibition, % at 3.39 µM; actives 65% (n = 2,300); AID 493030;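 active means mean inhibition over three repeats above a set limit taken from the earlier primary screen, cut at about 30% in these data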;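 further: inhibitor blocks binding of rhodamine activity probe so polarization falls; 0% = enzyme with DMSO and 100% = wells lacking PAFAH2 protein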
Active calls of the source: *; x = not tested or not shown. An excerpt weighted towards active compounds, which were near 2.9% of everything screened.

SMILES	LYPLA2 inh	PAFAH1B2 inh	LYPLA1 inh	pPAFAH FP inh	PAFAH2 inh	PAFAH1B3 inh	PAFAH2 FP conf
N/C(Cc1ccc(Cl)cc1Cl)=N\OC(=O)c1cccs1	13	14	-1	7	88*	3	84*
C=CCC(=O)N1CCCC(C(=O)c2ccc(Cl)cc2)C1 (stereo unspecified)	-2	8	-3	2	5	3	x
Cc1cc(C)c(NC(=O)COC(=O)/C=C/c2cccs2)c(C)c1	3	3	-1	3	35*	-12	31*
CC1Cc2ccccc2N1C(=O)COC(=O)c1ccc(O)cc1 (stereo unspecified)	-4	4	-5	2	2	-6	x
O=C(COC(=O)c1ccccc1SCC(=O)N1CCCC1)Nc1ccc(OC(F)F)cc1	2	4	-1	23	73*	0	76*
Cc1ccc(S(=O)(=O)N2CCOC2CNC(=O)C(=O)NCc2ccccc2)cc1 (stereo unspecified)	-6	3	-5	6	-4	5	x
CC1(C)Cc2cccc(OCC(=O)N3CCN(c4ccccc4Cl)CC3)c2O1	-6	-4	-1	0	5	3	x
COc1ccc(C(=O)OCC(=O)Nc2c(C)cccc2C)c(OC)c1OC	3	2	2	2	52*	4	43*
Cc1cccc(C(=O)NNC(=O)c2ccccc2O)c1	-1	4	-1	2	35*	-1	16
COc1cccc(C(=O)OCC(=O)NCCc2ccccc2)c1OC	0	-1	-1	15	58*	9	44*
COc1ccc(OC)c(S(=O)(=O)NCCS(=O)(=O)N2CCN(c3ccccc3)CC2)c1	6	4	1	3	6	8	x
C#CCOCCOCCOCCNc1nc(N2CCOCC2)nc(N2CCN(C(=O)Cn3cc(CCCN=C(N)N)nn3)CC2)n1	3	10	3	3	9	11	x
CCCn1c(N)c(N(CCOC)C(=O)c2ccc(N(C)S(=O)(=O)c3ccc(C)cc3)cc2)c(=O)[nH]c1=O	4	11	-2	-4	-2	-4	x
O=C(COC(=O)CC1CCCCC1)Nc1c(Cl)cccc1Cl	-5	7	0	20	38*	3	31*
O=C(COC(=O)C12CC3CC(CC(C3)C1)C2)Nc1ccccc1F	-1	11	0	11	40*	12	29
Cc1ccc(SCC(=O)Nc2ccc(N3CCN(C)CC3)c(F)c2)cc1	-3	18	-1	5	-2	-4	x
CN(C)C1(CNC(=O)c2cccc(S(=O)(=O)NCc3ccccc3)c2)CCCCC1	4	7	-2	2	2	0	x
COc1ccc(/C=C/C(=O)OCC(=O)NCc2ccco2)c(OC)c1	1	1	5	13	74*	-1	69*
COc1cccc(/C=C/C(=O)OCC(=O)NC2CC2)c1OC	x	5	x	6	68*	16	58*
CCOc1cc(C(=O)OCC(=O)c2c[nH]c3ccccc23)ccc1OCC(=O)N1CCOCC1	5	-1	2	5	45*	5	33*
CC(CCc1ccccc1)NC(=O)COC(=O)CC1CC2CCC1C2 (stereo unspecified)	7	15	5	19	30*	5	20
NC(=O)CSc1nnc(COc2ccccc2)n1N	-2	-1	1	1	-2	6	x
NS(=O)(=O)c1ccc(N/N=C/c2ccccc2C(=O)O)c([N+](=O)[O-])c1	3	1	1	-1	8	-2	x
O=C(COC(=O)/C=C/c1ccc(OC(F)F)cc1)NCc1cccs1	-4	3	-4	8	46*	5	41*
O=C(Nc1ccccc1Cl)c1ccc(COc2ccc3c(c2)CCC3)cc1	0	-8	1	3	-9	1	x
SMILES	LYPLA2 inh	PAFAH1B2 inh	LYPLA1 inh	pPAFAH FP inh	PAFAH2 inh	PAFAH1B3 inh	PAFAH2 FP conf
Nc1cc(C(=O)OCC(=O)NCc2ccc(F)cc2)ccc1Cl	-2	1	-3	10	55*	11	44*
CCN(CC)S(=O)(=O)c1cccc(NC(=O)COC(=O)c2cc(C)oc2C)c1	8	-4	0	4	39*	-3	39*
Oc1[nH]c2ccccc2c1N=Nc1c(F)c(F)c(Cl)c(F)c1F	0	2	-2	3	3	-4	x
COc1cc(/C=C/C(=O)OCC(=O)NCc2ccco2)ccc1OCC#N	-3	2	-2	5	44*	14	37*
Cc1noc(C)c1COc1ccc(C(=O)OCC(=O)Nc2ccc3c(c2)OCO3)cc1	5	0	-1	15	80*	3	86*
CCN1C(=O)N(C)C(N(O)C(=O)NC)C1(C)C (stereo unspecified)	-2	3	-2	-1	56*	7	-5
CC(=O)Nc1cccc(-n2nnc(SCC(=O)Nc3ccccc3)n2)c1	5	-4	1	-2	-4	12	x
Cc1ccc(NC(=O)COC(=O)/C=C/c2cccs2)c(C)c1	-3	2	-1	7	56*	12	42*
O=C(C[n+]1cccc(NC(=O)c2ccccc2)c1)c1ccccc1	10	4	-5	3	0	2	x
Clc1ccccc1C1Nc2cccc3cccc(c23)N1	2	0	0	12	7	9	x
Cc1cccn2c(=O)c3cc(C(=O)NCC4CCCO4)c(=N)n(C4CCCCC4)c3nc12 (stereo unspecified)	1	1	0	8	-1	1	x
CCc1ccccc1NC(=O)COC(=O)c1cccs1	6	5	3	8	80*	-2	76*
C=CCSc1nnnn1-c1ccc(OC)cc1	1	-2	1	-3	3	4	x
O=C(COC(=O)C12CC3CC(CC(C3)C1)C2)Nc1ccc(OC(F)F)cc1	-11	5	-8	24	67*	9	49*
O=C1CCCC2=C1C(c1cccc(O)c1)C1=C(N2)c2ccccc2C1=O (stereo unspecified)	4	-2	-1	4	30*	-1	10
COc1ccc(C(=O)OCC(=O)NC2CC2)cc1OC	5	3	4	1	67*	4	55*
COc1ccccc1CNC(=O)COc1ccc([N+](=O)[O-])cc1	8	0	3	0	5	9	x
